Test results: PubChem BioAssay AID686978 (National Center for Advancing Translational Sciences (NCATS), 2013)
The whole screen tested about 420,000 compounds, of which about 64,000 (15%) were called active. Not shown: some 27% with an inconclusive outcome. Calls come from the whole dose curve; as a rule, active = well fitted inhibition curve with a large enough effect; inconclusive = small, poorly fitted or top-dose-only effect; inactive = flat fitted curve, though single readings scatter. Only a sample is shown.

assay: qHTS for Inhibitors of human tyrosyl-DNA phosphodiesterase 1 (TDP1): qHTS in cells in absence of CPT; details: DT40 Tdp1-/- hTDP1 cells, no CPT, ATP luminescence, 48 h; activity change, negative = growth inhibition: at 46.2 µM (top of the series); note: nearly all actives have a fitted effect of over 55% in size
Summary of the method: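 Camptothecin absent (DMSO only). Human TDP1-complemented DT40 knockout cells, 400 cells/well, 37 °C for minimum 48 hr; ATP measured via CellTiter-Glo, 30 min dark incubation, luminescence.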
% is set by controls: 0 for no effect and ±100 for the full control effect; potency is the fitted concentration of half-maximal effect.

| Compound | activity change, negative = growth inhibition | Potency |
| --- | --- | --- |
| CC(=O)C1C(c2ccc(Cl)cc2)NC(=O)NC1(O)C(F)(F)F (configuration not stated) | 3.1% (inactive) | – |
| Cc1cc(C(=O)COc2ccccc2[N+](=O)[O-])c(C)n1-c1cccc(S(=O)(=O)N2CCOCC2)c1 | – | 23.1 µM (active) |
| O=C(Cc1ccccc1)NNC(=O)C1CCN(c2ncccn2)CC1 | -26.3% (inactive) | – |
| CCc1cc2c(NC(Cc3ccccc3)C(=O)O)ncnc2s1 (configuration not stated) | 17.1% (inactive) | – |
| Cc1ccc(S(=O)(=O)N2CCOCC2)cc1C(=O)NC(=S)N(Cc1ccccc1)C(C)C | -7.61% (inactive) | – |
| CCc1c(C)c2c(C)[nH]nc2oc1=O | -25% (inactive) | – |
| Cc1cc(O)c(C(c2ccccc2)N2CCN(c3ccccc3F)CC2)c(=O)n1Cc1ccco1 (configuration not stated) | 1.79% (inactive) | – |
| CCN1/C(=C\c2ccc3ccccc3[n+]2CC)Sc2cc(C)ccc21 | – | 0.184 µM (active) |
| COC(=O)N1CCC[C@@]2(CCN(C(=O)NC(C)C)C2)C1 | -2.27% (inactive) | – |
| CCCCn1c(N)c(N(CC(C)C)C(=O)c2ccc(Br)o2)c(=O)[nH]c1=O | -34.5% (inactive) | – |
| COc1ccccc1NC(=O)N1CCCC1C(=O)NCc1cccs1 (configuration not stated) | -10.8% (inactive) | – |
| CC1CCN(C(=O)CCNC(=O)c2ccccc2)CC1 | -1.19% (inactive) | – |
| Cn1cnc(C(F)(F)F)c1-c1ccc([N+](=O)[O-])cc1 | -21.8% (inactive) | – |
| COc1cccc(C(=O)NCCSc2ccc(Br)cc2)c1 | -15.9% (inactive) | – |
| CCOC(=O)c1[nH]c2c(c1C)C(=O)CC(c1ccc(N(C)C)cc1)C2 (configuration not stated) | – | 13 µM (active) |
| CCOc1ccc(NC(=O)CC2NCCNC2=O)cc1 (configuration not stated) | 17.8% (inactive) | – |
| CNC(=O)CSc1nnnn1-c1ccc(C)cc1C | -5.97% (inactive) | – |
| CCC1CN(CCNC(=O)c2cccnc2C)Cc2cc(OC)ccc2O1 (configuration not stated) | -18.7% (inactive) | – |
| CCN(Cc1ccncc1)C(=O)[C@@H](CO)c1ccccc1 | 2.72% (inactive) | – |
| O=C(NC1CCN(Cc2ccccc2)CC1)c1c(F)cccc1F | -0.567% (inactive) | – |
| CC(C)CC(=O)N1CCC(O)(CS(=O)(=O)Cc2ccccc2)CC1 | 5.44% (inactive) | – |
| O=C(NCc1nnc(SCC(=O)N2CCC(Cc3ccccc3)CC2)o1)c1ccco1 | -3.4% (inactive) | – |
| CC(=O)CCC(=O)c1ccc2ccccc2c1 | -2.51% (inactive) | – |
| Cc1ccc(CC(=O)Nc2cccc(C#N)c2)cc1 | -11.9% (inactive) | – |
| CN(CC(=O)NC1CCCCC1)S(=O)(=O)c1ccc(Br)s1 | -32.5% (inactive) | – |
| C/C(=N/NC(=O)CC(=O)N/N=C(\C)c1ccc([N+](=O)[O-])cc1)c1ccc([N+](=O)[O-])cc1 | -27.2% (inactive) | – |

| Compound | activity change, negative = growth inhibition | Potency |
| --- | --- | --- |
| CC(=O)c1ccc(N2CCN(S(=O)(=O)c3c(C)[nH]c(=O)[nH]c3=O)CC2)cc1 | -2.01% (inactive) | – |
| CCOC(=O)N1CCN(c2c(NCCN3CCN(c4ccccc4F)CC3)c(=O)c2=O)CC1 | -8.93% (inactive) | – |
| CCOc1ccccc1N(CC(=O)NC1CCCCC1)C(=O)CCCC(=O)Nc1ccccn1 | -20.7% (inactive) | – |
| COCCNC(=O)C1CCN(S(=O)(=O)c2ccc3c(c2)OCCO3)CC1 | 2.49% (inactive) | – |
| CC1(c2ccc3ccccc3c2)NC(=O)NC1=O (configuration not stated) | -3.58% (inactive) | – |
| COC(=O)c1c(C(=O)OC)c(-c2cccc(C)c2)n2c1CS(=O)C2 (configuration not stated) | -0.626% (inactive) | – |
| COC(=O)c1sccc1NC(=O)CCC1CCCC1 | -16.7% (inactive) | – |
| Cc1cccc(N)c1SC1CCCCC1O (configuration not stated) | -12.9% (inactive) | – |
| COc1cc(NC(=O)COC(=O)c2ccc([N+](=O)[O-])s2)cc(OC)c1OC | 11.9% (inactive) | – |
| CCOC(=O)c1ccc(NC(=O)c2c(NCc3cccc(OC)c3)sc3c2CCC3)cc1 | – | 11.6 µM (active) |
| COc1cc(C(=O)N2CCN(C)CC2)cc(OC)c1OC | 9.62% (inactive) | – |
| CC(C)c1nc(SCC(=O)NC(=O)NC(C)(C)C)n[nH]1 | -6.01% (inactive) | – |
| Cc1ccc(NC(=O)CSc2nc3c([nH]c4ccccc43)c(=O)n2-c2ccccc2)cc1Cl | – | 23.1 µM (active) |
| Cn1cccc1/C=N/NC(=O)c1ccc(OC(F)(F)C(F)F)cc1 | -7.72% (inactive) | – |
| COC(=O)c1c(NC(=O)CCCC(=O)O)sc2c1CCCCC2 | 1.24% (inactive) | – |
| COC(=O)c1cc(C)sc1NC(=O)CC1Nc2ccccc2NC1=O (configuration not stated) | -15.1% (inactive) | – |
| CCOCc1nnc(NC(=O)CCC2CCCCC2)s1 | -26.3% (inactive) | – |
| CCOC(=O)c1csc(NC(=O)c2ccc(S(=O)(=O)N3CCCC3)cc2)n1 | -3.18% (inactive) | – |
| O=c1[nH]nc(CSCc2ccccc2Cl)[nH]1 | 0.525% (inactive) | – |
| Cc1cc(C)c(S(=O)(=O)c2ccc(F)cc2C)c(=O)[nH]1 | 2.94% (inactive) | – |
| COc1ccccc1N1CCN(C(=O)c2cc(=O)c3cc(C)ccc3o2)CC1 | – | 23.1 µM (active) |
| CCc1ccc(NC(=O)CN2C(=O)CCSc3ccc(S(=O)(=O)N4CCCC4)cc32)cc1 | -15.4% (inactive) | – |
| CCCN1C(=O)C(NC(C)=O)c2cc(OC)ccc21 (configuration not stated) | – | 18.4 µM (active) |
| Cc1ccc(/C=C(\C#N)C(=O)Nc2cccc3ncccc23)o1 | – | 25.9 µM (active) |
| Cc1ccccc1-c1nc(SCC(=O)N(C)c2ccccc2)c2c(=O)n(C)c(=O)n(C)c2n1 | – | 9.2 µM (active) |
| CCOc1ccc(C(=O)Nc2cc(Cl)ccc2-n2cncn2)cc1OC | 6.08% (inactive) | – |

| Compound | activity change, negative = growth inhibition | Potency |
| --- | --- | --- |
| CCCN(CCc1ccccc1)C1CCc2c(O)cccc2C1 (configuration not stated) | – | 11.6 µM (active) |
| O=C(Nc1cccc(NC(=O)c2ccc(Br)cc2)c1)c1ccccc1 | -5.64% (inactive) | – |
| COCCn1c(-c2ccc(OC)c(OC)c2)nc2ccccc21 | -26.5% (inactive) | – |
| c1ccc2c(CNn3cnnc3)cccc2c1 | 5.72% (inactive) | – |
| C[C@@H]1NC(=O)c2cc([N+](=O)[O-])cc(F)c2NCCC[C@@H](C(N)=O)NC(=O)[C@H](CC(N)=O)NC1=O | 15.3% (inactive) | – |
| Cc1ccccc1N1CCN(CCCOc2ccc3c(C)cc(=O)oc3c2)CC1 | – | 16.4 µM (active) |
| Cc1cccc(-n2nc3c(c2NC(=O)c2cc4ccccc4o2)CS(=O)(=O)C3)c1 | 6.63% (inactive) | – |
| Fc1cccc(Cl)c1COc1ccc(-c2nnco2)cc1 | -11.1% (inactive) | – |
| COc1ccc(OC)c(-c2csc(NC(=O)C3=NNC(=O)CC3)n2)c1 | – | 13 µM (active) |
| O=C(Nc1ccccc1N1CCOCC1)c1csc2c1CCCC2 | -4.52% (inactive) | – |
| COC(=O)CCCC1=CC2=CC(=O)C(C)(OC(=O)c3cccs3)C(=O)C2=CN1c1cccc(C#N)c1 (configuration not stated) | -14% (inactive) | – |
| O=C(/C=C/Nc1ccccc1)c1cnc(-c2ccccc2)s1 | -12% (inactive) | – |
| NC(=O)C1(N2CCCCC2)CCN(C(=S)Nc2ccc(Cl)cc2)CC1 | -6.42% (inactive) | – |
| Cc1nc2cnc(Nc3ccccc3)nc2n(Cc2ccc(F)cc2)c1=O | -2.88% (inactive) | – |
| CCNC(=O)Nc1ccc(S(=O)(=O)Nc2cnc(C)nc2C)cc1 | -7.54% (inactive) | – |
| COc1ccc(Br)cc1/C=N/NC(=O)c1cccc(S(=O)(=O)N2CCOCC2)c1 | -49.8% (inactive) | – |
| COc1ccc(C(=O)OCC(=O)N2CC(=O)Nc3ccccc32)cc1Br | -13.8% (inactive) | – |
| COc1ccc(N2CC(NS(=O)(=O)c3ccc4ccccc4c3)CC2=O)cc1 (configuration not stated) | – | 23.1 µM (active) |
| CCCCN(C)C(=O)C1CCN(Cc2ccccn2)CC1 | -10.8% (inactive) | – |
| Cc1ccc(C(=O)NCC(=O)OCc2nnc(-c3ccccc3)o2)cc1 | 10.3% (inactive) | – |
| COc1ccccc1N1CCN(C(=O)c2ccc(NC3=NC4CS(=O)(=O)CC4S3)cc2)CC1 (configuration not stated) | -10.6% (inactive) | – |
| O=C1C(=O)N(CCCN2CCOCC2)C(c2ccc([N+](=O)[O-])cc2)/C1=C(\O)c1ccc2c(c1)OCCO2 (configuration not stated) | 4.62% (inactive) | – |
| CN(C(=O)CSc1nnc(-c2c[nH]c3ccccc23)o1)C1CCS(=O)(=O)C1 (configuration not stated) | -10.9% (inactive) | – |
| Cc1cc(-c2nc(C)c(-c3nnc(SCC(=O)Nc4ccccc4)n3C)s2)no1 | 4.42% (inactive) | – |
| Cc1cc(=O)oc(C)c1C(=O)N1CCCCC1 | -13.6% (inactive) | – |
| Cc1cc(C)cc(NC(=O)C(OC(=O)c2ccc(O)cc2)c2ccccc2)c1 (configuration not stated) | 1.18% (inactive) | – |

| Compound | activity change, negative = growth inhibition | Potency |
| --- | --- | --- |
| COC(=O)c1sccc1NC(=S)Nc1ccc(C)cc1 | -12.6% (inactive) | – |
| CCOc1ccc(C(C)C)cc1S(=O)(=O)n1nc(C)cc1C | – | 13 µM (active) |
| O=C(O)Cn1c(Cc2ccccc2)nc2ccccc21 | 4.87% (inactive) | – |
| c1csc(CN2CCN(Cc3cccs3)C2c2cccs2)c1 | 9.91% (inactive) | – |
| O=C(COc1ccccc1)Nc1ccc(C(=O)N2CCCC2)cc1 | 22.5% (inactive) | – |
| CC(C)Cn1c(=O)c2ccccc2n2c(-c3cccc(Cl)c3)nnc12 | – | 25.9 µM (active) |
| COc1cc(-c2nnc(NC(=O)CS(=O)(=O)c3ccc(Cl)cc3)o2)cc(OC)c1OC | 4.37% (inactive) | – |
| CSc1cc(C)[nH]c(=O)n1 | 17.6% (inactive) | – |
| CC/C(C)=N/Nc1nc2sc3c(c2c(=O)[nH]1)CC(C)(C)OC3 | -26.6% (inactive) | – |
| O=C(NC1CCN(C(=S)Nc2ccc(Cl)cc2)CC1)C1CCCCC1 | -2.42% (inactive) | – |
| CCN(Cc1ccncc1)C(=O)c1cccc(S(=O)(=O)N2CCOCC2)c1 | -1.97% (inactive) | – |
| Brc1ccc(CSc2ccc(-c3ccco3)nn2)cc1 | 5.7% (inactive) | – |
| O=C(CN1C(=O)COc2ccccc21)NCCN1CCc2ccccc2C1 | 4.11% (inactive) | – |
| Cc1c(Cl)cccc1NC(=O)[C@@]1(CC(=O)O)CC(/C=C/c2ccccc2)=NO1 | -3.3% (inactive) | – |
| COc1ccc(C(=O)Nc2onc3c2CCCC3)cc1 | -21% (inactive) | – |
| CC(=O)O[C@H]1c2ccccc2-c2ccccc2[C@@H]1OC(C)=O | 1.27% (inactive) | – |
| CCOc1cc(/C=N/NC(=O)CN2CCCCC2)ccc1O | -15.1% (inactive) | – |
| Cc1cc(C)cc(N(C(C)C(=O)Nc2c(C)n(C)n(-c3ccccc3)c2=O)S(C)(=O)=O)c1 (configuration not stated) | 0.735% (inactive) | – |
| O=C(Nc1nncs1)c1cccc(S(=O)(=O)N2CCCCC2)c1 | -11.5% (inactive) | – |
| NC(=O)c1oc2ccccc2c1NC(=O)CS(=O)(=O)c1ccccc1 | 14.4% (inactive) | – |
| O=C(COc1ccc2c(c1)CCC2)N1CCN(c2ccc(F)cc2)CC1 | -6.49% (inactive) | – |
| CCC(NC(=O)C1CCCC1)c1ccc(C)cc1 (configuration not stated) | -3.25% (inactive) | – |
| CCn1c(SCC(=O)NNC(=O)c2ccc(OC)cc2)nnc1C(C)C | – | 20.6 µM (active) |
| COc1ccc(-c2c3c(=O)n(C)c(=O)n(C)c3c3c(C)nc4ccccc4n23)cc1 | – | 20.6 µM (active) |
